Measured values published in PubChem BioAssay (NCI).
Compounds without any hit were thinned out: in the full panel of roughly 79,000, 15% have a hit. The source made the active and inactive calls. No stated cut-off is given here; in the data, active means growth inhibition above about 70%; inactive means the rest.

Experiments:
[1] = NCI Yeast Anticancer Drug Screen. Data for the rad52 strain (AID 147);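 further: 0% = growth of vehicle-treated control cultures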; details: S. cerevisiae rad52 mutant growth inhibition, active compounds read high
Procedure, shortened: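 Growth of repair-deficient yeast cells was compared between compound-treated and vehicle-treated cultures to give percent inhibition.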

[2] = NCI Yeast Anticancer Drug Screen. Data for the wt1 strain (AID 149);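 further: 0% = growth of vehicle-treated wt1 cultures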; details: S. cerevisiae wt1 strain (SPY 50644) growth inhibition, active compounds read high
Procedure, shortened: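 Measured: growth of wt1 yeast under compound versus vehicle treatment, reported as inhibition.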

[3] = NCI Yeast Anticancer Drug Screen. Data for the rad50EPP+ strain (AID 151);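 further: 0% = growth of vehicle-treated control cultures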; details: S. cerevisiae rad50 mutant strain, active compounds read high
Procedure, shortened: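 Measured: growth inhibition of rad50EPP+ yeast. Reference: vehicle-treated controls. Screen uses strains with defined genetic alterations in DNA damage repair or cell cycle control.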

[4] = NCI Yeast Anticancer Drug Screen. Data for the mgt1 strain (AID 153); details: S. cerevisiae mgt1 mutant growth inhibition, active compounds read high
Procedure, shortened: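 Compounds were applied to mgt1 mutant yeast, and growth was then compared against vehicle-treated control cultures to give percent inhibition.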

[5] = NCI Yeast Anticancer Drug Screen. Data for the rad50 strain (AID 155);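 further: 0% = growth of vehicle-only cultures of the same strain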; details: S. cerevisiae rad50 strain growth inhibition, active compounds read high
Procedure, shortened: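 Growth of the mutant yeast was measured after compound exposure and referenced to vehicle-treated cultures.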

[6] = NCI Yeast Anticancer Drug Screen. Data for the mec2-1 strain (AID 157); details: S. cerevisiae mec2-1 strain, active compounds read high
Procedure, shortened: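 Compounds were applied to mec2-1 yeast cells. Their growth was then compared with that of vehicle-treated cultures to give growth inhibition.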

[7] = NCI Yeast Anticancer Drug Screen. Data for the rad14 strain (AID 159);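 further: 0% = growth of vehicle-treated control cultures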; details: S. cerevisiae rad14 strain growth inhibition, active compounds read high
Procedure, shortened: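 Here, inhibition of yeast growth was measured after compound exposure, using a strain with a genetic defect in DNA damage repair and vehicle-treated cultures as the reference.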

[8] = NCI Yeast Anticancer Drug Screen. Data for the sgs1 mgt1 strain (AID 161);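 further: 0% = growth of cultures given vehicle only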; details: S. cerevisiae sgs1 mgt1 strain, active compounds read high
Procedure, shortened: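 Compounds are added to genetically altered yeast, and growth is compared with cultures given vehicle alone to give percent inhibition.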

[9] = NCI Yeast Anticancer Drug Screen. Data for the cln2 rad14 strain (AID 165);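 further: 0% = growth equal to vehicle treated cultures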; details: S. cerevisiae cln2 rad14 strain, active compounds read high
Procedure, shortened: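 Strain: cln2 rad14 yeast, altered in cell cycle control and DNA damage repair. Read-out: growth inhibition vs vehicle.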

[10] = NCI Yeast Anticancer Drug Screen. Data for the bub3 strain (AID 167); details: S. cerevisiae bub3 mutant strain, active compounds read high
Procedure, shortened: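 Whole-cell yeast assay. The mutant strain was incubated with compounds, and growth inhibition was determined by comparison with vehicle-treated cells.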

[11] = NCI Yeast Anticancer Drug Screen. Data for the wt2 strain (AID 169);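 further: 0% = growth of vehicle-treated yeast cultures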; details: S. cerevisiae wt2 strain growth inhibition, active compounds read high
Procedure, shortened: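 Growth of compound-treated yeast is measured and expressed as inhibition relative to vehicle-only controls.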

[12] = NCI Yeast Anticancer Drug Screen. Data for the mlh1 strain (AID 171);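 further: 0% = growth of vehicle-treated control cultures of the same strain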; details: S. cerevisiae mlh1 strain growth inhibition, active compounds read high
Procedure, shortened: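 Test agents were incubated with yeast bearing a defined DNA damage repair or cell cycle control alteration; values are growth inhibition normalised to vehicle-treated cultures.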

[13] = NCI Yeast Anticancer Drug Screen. Data for the sgs1 strain (AID 173);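 further: 0% = growth of vehicle-only control cultures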; details: S. cerevisiae sgs1 mutant, active compounds read high
Procedure, shortened: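 Strain with an altered DNA repair or cell cycle pathway exposed to compound. Growth then measured. Value = inhibition versus vehicle control.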

[14] = NCI Yeast Anticancer Drug Screen. Data for the mlh1 rad18 strain (AID 175); details: S. cerevisiae mlh1 rad18 strain growth inhibition, active compounds read high
Procedure, shortened: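 A repair-deficient yeast strain is exposed to test compound, and growth is scored relative to vehicle-treated controls.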

[15] = NCI Yeast Anticancer Drug Screen. Data for the rad18 strain (AID 177); details: S. cerevisiae rad18 mutant growth inhibition, active compounds read high
Procedure, shortened: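 DNA-repair-defective yeast; compound treatment; growth inhibition scored against vehicle.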

[16] = at 5.0 µM (retest, dose inferred, filed as 0.5)
[17] = at 50.0 µM (retest, dose inferred, filed as 5.0)

Measured: growth inhibition

O=C(/C=C/c1cccc(Br)c1)c1cccs1
active: [1]; at 11.0 µM 74% | [1]; at 33.0 µM 97% | [1]; at 100.0 µM 94% | [2]; at 33.0 µM 98% | [2]; at 100.0 µM 95% | [3]; at 33.0 µM 82% | [3]; at 100.0 µM 85% | [4]; at 11.0 µM 85% | [4]; at 33.0 µM 97% | [4]; at 100.0 µM 92% | [5]; at 11.0 µM 83% | [5]; at 33.0 µM 97% | [5]; [17] 96% | [5]; at 50.0 µM 88.2% | [5]; at 100.0 µM 91% | [6]; at 11.0 µM 75% | [6]; at 33.0 µM 99% | [6]; [17] 98% | [6]; at 50.0 µM 91.5% | [6]; at 100.0 µM 96% | [7]; at 11.0 µM 81% | [7]; at 33.0 µM 96% | [7]; at 100.0 µM 92% | [8]; [17] 96% | [8]; at 50.0 µM 91.8% | [9]; [17] 97% | [10]; at 11.0 µM 94% | [10]; at 33.0 µM 98% | [10]; [17] 98% | [10]; at 50.0 µM 90.8% | [10]; at 100.0 µM 96% | [11]; at 33.0 µM 98% | [11]; at 100.0 µM 95% | [12]; at 11.0 µM 89% | [12]; at 33.0 µM 97% | [12]; at 100.0 µM 95% | [13]; at 11.0 µM 78% | [13]; at 33.0 µM 98% | [13]; at 100.0 µM 94% | [14]; [17] 95% | [14]; at 50.0 µM 87.9% | [15]; at 11.0 µM 91% | [15]; at 33.0 µM 97% | [15]; at 100.0 µM 93%
inactive: [1]; at 1.2 µM -32% | [1]; at 3.7 µM -12% | [2]; at 1.2 µM -15% | [2]; at 3.7 µM -5% | [2]; at 11.0 µM 61% | [3]; at 1.2 µM -9% | [3]; at 3.7 µM -5% | [3]; at 11.0 µM 29% | [4]; at 1.2 µM -1% | [4]; at 3.7 µM 13% | [5]; at 1.2 µM 6% | [5]; at 3.7 µM 10% | [5]; [16] 8% | [6]; at 1.2 µM -16% | [6]; at 3.7 µM 4% | [6]; [16] -9% | [7]; at 1.2 µM -2% | [7]; at 3.7 µM 5% | [8]; [16] 16% | [9]; [16] 11% | [9]; at 50.0 µM 46.5% | [10]; at 1.2 µM 30% | [10]; at 3.7 µM 45% | [10]; [16] 36% | [11]; at 1.2 µM -24% | [11]; at 3.7 µM -16% | [11]; at 11.0 µM 67% | [12]; at 1.2 µM 9% | [12]; at 3.7 µM 25% | [13]; at 1.2 µM -17% | [13]; at 3.7 µM 0% | [14]; [16] 21% | [15]; at 1.2 µM 4% | [15]; at 3.7 µM 26%

COc1cc2c(cc1[N+](=O)[O-])C(=O)C(Br)(Br)CCC2
active: [1]; at 11.0 µM 98% | [1]; at 33.0 µM 99% | [1]; at 100.0 µM 94% | [2]; at 11.0 µM 91% | [2]; at 33.0 µM 99% | [2]; at 100.0 µM 98% | [3]; at 3.7 µM 73% | [3]; at 11.0 µM 99% | [3]; at 33.0 µM 100% | [3]; at 100.0 µM 96% | [4]; at 3.7 µM 73% | [4]; at 11.0 µM 100% | [4]; at 33.0 µM 99% | [4]; at 100.0 µM 97% | [5]; at 11.0 µM 97% | [5]; at 33.0 µM 99% | [5]; [17] 98% | [5]; at 50.0 µM 91.2% | [5]; at 100.0 µM 95% | [6]; at 11.0 µM 99% | [6]; at 33.0 µM 100% | [6]; [17] 100% | [6]; at 50.0 µM 93.5% | [6]; at 100.0 µM 96% | [7]; at 11.0 µM 99% | [7]; at 33.0 µM 100% | [7]; at 100.0 µM 96% | [8]; [17] 100% | [8]; at 50.0 µM 90% | [9]; [17] 98% | [9]; at 50.0 µM 90% | [10]; at 11.0 µM 98% | [10]; at 33.0 µM 99% | [10]; [17] 99% | [10]; at 50.0 µM 90% | [10]; at 100.0 µM 92% | [11]; at 11.0 µM 90% | [11]; at 33.0 µM 99% | [11]; at 100.0 µM 95% | [12]; at 3.7 µM 73% | [12]; at 11.0 µM 100% | [12]; at 33.0 µM 99% | [12]; at 100.0 µM 97% | [14]; [17] 99% | [14]; at 50.0 µM 90.8% | [15]; at 11.0 µM 96% | [15]; at 33.0 µM 99% | [15]; at 100.0 µM 95%
inactive: [1]; at 1.2 µM 39% | [1]; at 3.7 µM 63% | [2]; at 1.2 µM 38% | [2]; at 3.7 µM 50% | [3]; at 1.2 µM 40% | [4]; at 1.2 µM 50% | [5]; at 1.2 µM 42% | [5]; at 3.7 µM 50% | [5]; [16] 8% | [6]; at 1.2 µM 35% | [6]; at 3.7 µM 41% | [6]; [16] 31% | [7]; at 1.2 µM 33% | [7]; at 3.7 µM 44% | [8]; [16] 49% | [9]; [16] 25% | [10]; at 1.2 µM 9% | [10]; at 3.7 µM 36% | [10]; [16] 42% | [11]; at 1.2 µM 6% | [11]; at 3.7 µM 11% | [12]; at 1.2 µM 50% | [14]; [16] 18% | [15]; at 1.2 µM 33% | [15]; at 3.7 µM 64%

CCOC(=O)c1cc(-c2ccc(Cl)cc2)c([N+](=O)[O-])n1C
active: [1]; at 33.0 µM 90% | [1]; at 100.0 µM 96% | [2]; at 100.0 µM 96% | [3]; at 33.0 µM 78% | [3]; at 100.0 µM 93% | [4]; at 33.0 µM 84% | [4]; at 100.0 µM 96% | [5]; at 33.0 µM 89% | [5]; [17] 97% | [5]; at 50.0 µM 88.4% | [5]; at 100.0 µM 95%
inactive: [1]; at 1.2 µM 12% | [1]; at 3.7 µM 24% | [1]; at 11.0 µM 41% | [2]; at 1.2 µM 1% | [2]; at 3.7 µM 3% | [2]; at 11.0 µM 13% | [2]; at 33.0 µM 68% | [3]; at 1.2 µM 16% | [3]; at 3.7 µM 23% | [3]; at 11.0 µM 48% | [4]; at 1.2 µM -10% | [4]; at 3.7 µM -2% | [4]; at 11.0 µM 1% | [5]; at 1.2 µM 9% | [5]; at 3.7 µM 26% | [5]; [16] -12% | [5]; at 11.0 µM 34% | [6]; at 1.2 µM 15% | [6]; at 3.7 µM 23%
